Data: the supplement of paper PMC10849652
Targets with a hit are over-represented here; the source holds about 7,900 in all. About 0.6% of all pairs of compound and target were hits.

The targets below were run with c1cn2cc(-c3ccc4cn[nH]c4c3)nc(Nc3ccc(N4CCOCC4)cc3)c2n1 [entospletinib] (assay: log2 fold change, soluble protein after heating vs DMSO (PISA); higher = thermal stabilisation; K562 cells, 10 uM, 30 min; active = over 0.2 and 3.5 SD of the protein, either way, in both replicates (recomputed)).
How it was run: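 Values are thermal stability changes relative to control samples and are taken from duplicates. They are stated as log2 fold changes. Before quantification by TMTpro 16plex LC-MS/MS with equalised channel sums, K562 cells at 2×10^6 cells/mL were treated with 10 μM compound for 30 min, heated in aliquots for 3 min across 48°C-58°C, pooled, extracted in PBS with 0.5% NP-40 at 4°C, and centrifuged at 21,000xg for 90 min to give the soluble supernatant.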

Sequence of UniProt Q9Y3C6 (Q9Y3C6 whole entry, looked up): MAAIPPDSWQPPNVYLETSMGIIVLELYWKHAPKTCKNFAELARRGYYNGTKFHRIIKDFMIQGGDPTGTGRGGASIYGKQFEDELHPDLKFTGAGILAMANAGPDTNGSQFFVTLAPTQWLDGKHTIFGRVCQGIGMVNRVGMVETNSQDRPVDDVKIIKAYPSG
Sequence of UniProt Q9BRX2 (Q9BRX2 whole entry, looked up): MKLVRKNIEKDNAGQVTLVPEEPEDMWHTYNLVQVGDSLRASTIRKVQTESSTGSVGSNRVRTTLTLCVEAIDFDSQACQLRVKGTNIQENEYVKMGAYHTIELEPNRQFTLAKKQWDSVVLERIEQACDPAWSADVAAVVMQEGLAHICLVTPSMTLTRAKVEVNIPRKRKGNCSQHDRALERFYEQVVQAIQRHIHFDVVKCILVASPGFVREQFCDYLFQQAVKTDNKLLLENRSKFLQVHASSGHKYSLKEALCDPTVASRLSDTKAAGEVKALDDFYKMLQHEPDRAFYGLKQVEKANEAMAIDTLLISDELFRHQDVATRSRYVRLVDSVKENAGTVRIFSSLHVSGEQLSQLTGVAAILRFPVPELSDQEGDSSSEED
Sequence of UniProt Q15185 (Q15185 whole entry, looked up): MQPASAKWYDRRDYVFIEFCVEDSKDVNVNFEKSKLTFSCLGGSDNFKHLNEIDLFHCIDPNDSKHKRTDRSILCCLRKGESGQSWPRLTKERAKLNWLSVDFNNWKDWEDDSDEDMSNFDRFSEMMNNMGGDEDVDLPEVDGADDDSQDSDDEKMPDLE
Sequence of UniProt P06454 (P06454 whole entry, looked up): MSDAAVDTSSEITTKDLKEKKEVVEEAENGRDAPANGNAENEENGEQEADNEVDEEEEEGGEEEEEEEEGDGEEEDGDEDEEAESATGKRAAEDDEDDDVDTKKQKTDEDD
Sequence of UniProt O75340 (O75340 whole entry, looked up): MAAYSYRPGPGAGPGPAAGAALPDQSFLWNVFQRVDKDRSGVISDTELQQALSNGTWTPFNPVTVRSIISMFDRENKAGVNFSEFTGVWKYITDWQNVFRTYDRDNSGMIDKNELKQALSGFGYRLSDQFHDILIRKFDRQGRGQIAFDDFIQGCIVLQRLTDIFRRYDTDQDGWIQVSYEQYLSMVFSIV
Sequence of UniProt Q86TP1 (Q86TP1 whole entry, looked up): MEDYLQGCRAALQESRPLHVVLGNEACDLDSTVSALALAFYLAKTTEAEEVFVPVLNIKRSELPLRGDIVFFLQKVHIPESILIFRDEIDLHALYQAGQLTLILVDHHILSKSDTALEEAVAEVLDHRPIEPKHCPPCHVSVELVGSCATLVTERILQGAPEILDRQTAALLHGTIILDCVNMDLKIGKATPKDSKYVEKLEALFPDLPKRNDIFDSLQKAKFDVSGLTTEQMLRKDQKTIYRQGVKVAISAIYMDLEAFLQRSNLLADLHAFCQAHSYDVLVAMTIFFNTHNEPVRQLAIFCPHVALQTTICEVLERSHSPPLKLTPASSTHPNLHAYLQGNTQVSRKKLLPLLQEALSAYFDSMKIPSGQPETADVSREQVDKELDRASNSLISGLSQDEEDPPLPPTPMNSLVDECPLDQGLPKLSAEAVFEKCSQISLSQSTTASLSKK
Sequence of UniProt Q16822 (Q16822 whole entry, looked up): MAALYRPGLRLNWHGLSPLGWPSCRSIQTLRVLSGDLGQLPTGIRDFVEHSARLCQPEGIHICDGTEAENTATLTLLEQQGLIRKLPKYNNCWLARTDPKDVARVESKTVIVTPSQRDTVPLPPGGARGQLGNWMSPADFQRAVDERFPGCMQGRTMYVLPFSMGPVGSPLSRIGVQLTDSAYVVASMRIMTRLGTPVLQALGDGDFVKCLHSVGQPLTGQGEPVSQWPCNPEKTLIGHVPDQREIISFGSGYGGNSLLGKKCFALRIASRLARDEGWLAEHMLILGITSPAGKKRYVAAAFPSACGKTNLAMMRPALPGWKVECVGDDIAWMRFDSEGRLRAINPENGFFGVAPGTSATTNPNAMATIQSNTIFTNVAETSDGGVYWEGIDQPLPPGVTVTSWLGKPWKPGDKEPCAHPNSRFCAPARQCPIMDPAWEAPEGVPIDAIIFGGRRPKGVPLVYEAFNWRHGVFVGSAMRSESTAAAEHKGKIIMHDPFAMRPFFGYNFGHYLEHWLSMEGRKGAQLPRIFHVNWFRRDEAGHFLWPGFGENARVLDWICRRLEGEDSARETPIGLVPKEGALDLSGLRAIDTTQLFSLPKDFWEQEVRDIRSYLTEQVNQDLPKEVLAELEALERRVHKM
Sequence of UniProt P27986 (P27986 whole entry, looked up): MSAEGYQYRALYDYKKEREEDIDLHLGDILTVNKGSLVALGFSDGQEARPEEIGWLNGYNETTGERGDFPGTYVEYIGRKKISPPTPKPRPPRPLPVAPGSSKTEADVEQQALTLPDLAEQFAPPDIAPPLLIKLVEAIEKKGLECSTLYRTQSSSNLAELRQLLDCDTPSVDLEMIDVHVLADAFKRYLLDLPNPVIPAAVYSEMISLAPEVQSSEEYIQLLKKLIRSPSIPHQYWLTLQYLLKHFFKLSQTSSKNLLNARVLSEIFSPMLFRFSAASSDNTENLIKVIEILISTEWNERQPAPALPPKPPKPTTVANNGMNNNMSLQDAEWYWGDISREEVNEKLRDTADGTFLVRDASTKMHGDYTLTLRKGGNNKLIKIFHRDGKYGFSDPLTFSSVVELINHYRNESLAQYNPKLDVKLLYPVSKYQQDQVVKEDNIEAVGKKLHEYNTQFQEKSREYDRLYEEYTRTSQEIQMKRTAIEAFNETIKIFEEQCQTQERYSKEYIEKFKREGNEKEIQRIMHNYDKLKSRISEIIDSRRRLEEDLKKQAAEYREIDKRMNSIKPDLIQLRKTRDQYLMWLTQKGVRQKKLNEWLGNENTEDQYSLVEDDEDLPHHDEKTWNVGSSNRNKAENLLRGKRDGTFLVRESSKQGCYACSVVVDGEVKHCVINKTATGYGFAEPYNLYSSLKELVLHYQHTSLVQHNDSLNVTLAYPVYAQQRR
Sequence of UniProt Q9UBV8 (Q9UBV8 whole entry, looked up): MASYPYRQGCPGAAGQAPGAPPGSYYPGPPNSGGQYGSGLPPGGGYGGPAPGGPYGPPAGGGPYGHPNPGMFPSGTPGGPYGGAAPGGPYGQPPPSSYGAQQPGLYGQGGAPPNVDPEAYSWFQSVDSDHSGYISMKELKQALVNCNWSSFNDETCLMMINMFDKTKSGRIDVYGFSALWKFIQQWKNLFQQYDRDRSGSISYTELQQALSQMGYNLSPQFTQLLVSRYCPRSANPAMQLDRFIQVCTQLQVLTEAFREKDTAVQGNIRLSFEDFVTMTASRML
Sequence of UniProt P50336 (P50336 whole entry, looked up): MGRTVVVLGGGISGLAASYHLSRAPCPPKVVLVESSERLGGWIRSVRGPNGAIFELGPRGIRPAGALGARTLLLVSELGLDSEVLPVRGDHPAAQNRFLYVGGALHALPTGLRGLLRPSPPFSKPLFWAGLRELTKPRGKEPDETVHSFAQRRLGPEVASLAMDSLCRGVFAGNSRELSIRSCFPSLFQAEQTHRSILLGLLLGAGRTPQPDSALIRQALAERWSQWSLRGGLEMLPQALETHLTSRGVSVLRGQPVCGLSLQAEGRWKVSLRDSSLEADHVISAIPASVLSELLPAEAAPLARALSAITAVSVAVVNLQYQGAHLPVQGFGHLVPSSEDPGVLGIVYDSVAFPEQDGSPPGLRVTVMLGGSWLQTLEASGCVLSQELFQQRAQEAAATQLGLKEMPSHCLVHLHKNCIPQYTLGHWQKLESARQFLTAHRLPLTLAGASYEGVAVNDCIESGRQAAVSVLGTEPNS
Sequence of UniProt Q15054 (Q15054 whole entry, looked up): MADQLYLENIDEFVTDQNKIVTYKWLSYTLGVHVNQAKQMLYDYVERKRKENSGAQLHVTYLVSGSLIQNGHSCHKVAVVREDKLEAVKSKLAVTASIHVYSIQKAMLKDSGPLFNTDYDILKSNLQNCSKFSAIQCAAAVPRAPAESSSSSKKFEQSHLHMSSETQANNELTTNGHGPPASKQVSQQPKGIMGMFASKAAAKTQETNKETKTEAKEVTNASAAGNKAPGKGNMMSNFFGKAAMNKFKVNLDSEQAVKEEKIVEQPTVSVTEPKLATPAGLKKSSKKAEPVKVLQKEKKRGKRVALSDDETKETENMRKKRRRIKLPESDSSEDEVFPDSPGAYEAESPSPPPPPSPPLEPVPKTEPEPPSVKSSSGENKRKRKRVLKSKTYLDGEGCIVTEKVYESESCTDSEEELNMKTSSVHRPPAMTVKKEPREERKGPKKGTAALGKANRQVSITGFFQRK
Sequence of UniProt Q8WUK0 (Q8WUK0 whole entry, looked up): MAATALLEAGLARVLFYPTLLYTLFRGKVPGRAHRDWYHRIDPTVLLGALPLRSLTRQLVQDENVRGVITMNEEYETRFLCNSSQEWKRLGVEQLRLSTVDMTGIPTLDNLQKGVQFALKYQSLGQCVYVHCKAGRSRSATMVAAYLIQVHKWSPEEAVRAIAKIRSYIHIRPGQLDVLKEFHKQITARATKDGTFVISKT
Sequence of UniProt P62136 (P62136 whole entry, looked up): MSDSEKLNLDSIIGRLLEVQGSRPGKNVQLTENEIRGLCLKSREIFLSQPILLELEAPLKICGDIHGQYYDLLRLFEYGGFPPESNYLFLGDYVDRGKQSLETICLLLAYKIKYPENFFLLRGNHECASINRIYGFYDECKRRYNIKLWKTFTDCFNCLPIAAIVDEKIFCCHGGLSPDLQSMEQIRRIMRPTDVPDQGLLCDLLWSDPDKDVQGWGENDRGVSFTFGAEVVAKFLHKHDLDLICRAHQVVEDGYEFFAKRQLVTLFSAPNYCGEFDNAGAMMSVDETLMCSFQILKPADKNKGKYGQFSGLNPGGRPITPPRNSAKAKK
Sequence of UniProt P25788 (P25788 whole entry, looked up): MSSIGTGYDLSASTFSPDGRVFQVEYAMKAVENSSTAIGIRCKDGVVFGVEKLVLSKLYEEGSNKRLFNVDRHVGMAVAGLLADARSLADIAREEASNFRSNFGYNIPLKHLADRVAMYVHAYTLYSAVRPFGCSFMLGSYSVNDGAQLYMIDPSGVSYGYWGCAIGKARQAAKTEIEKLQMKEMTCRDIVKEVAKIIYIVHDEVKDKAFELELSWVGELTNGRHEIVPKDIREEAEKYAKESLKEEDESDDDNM

log2 fold change, inactive:
PRUNE1 (UniProt Q86TP1) 0.029, PELO (UniProt Q9BRX2) 0.05, PTMA (UniProt P06454) 0.047, PSMA3 (UniProt P25788) 0.009, POLR2G (UniProt P62487) 0.183, PRIM1 (UniProt P49642) 0.062, PTPA (UniProt A6PVN8) -0.004, PRG4 (UniProt Q92954) -0.006, PKN2 (UniProt Q16513) 0.007, PTPMT1 (UniProt Q8WUK0) -0.018, PPOX (UniProt P50336) 0.028, PRKAR1A (UniProt P10644) 0.389, PCK2 (UniProt Q16822) -0.057, PDCD6 (UniProt O75340) 0.024, PPP2R5B (UniProt Q15173) -0.321, PARP1 (UniProt P09874) -0.092, POLR2I (UniProt P36954) 0.306, PEF1 (UniProt Q9UBV8) 0.023, POLD3 (UniProt Q15054) -0.054, PTGES3 (UniProt Q15185) -0.005, PIK3R1 (UniProt P27986) -0.045, POLA1 (UniProt P09884) -0.106, PPIL1 (UniProt Q9Y3C6) 0.052, PPP1CA (UniProt P62136) 0.037
